Compound activity from PubChem BioAssay.
Sampled rows, rich in hits. Any-hit rate of the full collection: about 1.9%.
Glyco luc inh = increase of ERlucT glycosylation luciferase signal, primary screen, N-linked glycosylation inhibitor project, D54 ERlucT cells, luminescence, set 2 | D54 ERlucT glycosylation luciferase reporter, 24 h; percent of 100 nM tunicamycin response | reporter increase, % at 12.5 µM | hit rate 0.23% among 360,000 | AID 588692, 2011;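 active means mean luciferase reporter signal, scaled so untreated is 0 and the glycosylation-blocking control 100, at or above a set limit in every replicate; inconclusive means mean reaches the limit but not every replicate does; inactive means mean below the limit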;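 further: luciferase carries N-glycosylation sites so blocking glycosylation raises the light; 0% = median of neutral control wells and 100% = median of 100 nM tunicamycin wells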
ATG4B inh = ATG4B protease inhibitors, primary screen, biochemical, fluorescence, uHTS; Cysteine protease ATG4B (Homo sapiens), Q9Y4P1; ATG4B cleavage of LC3-PLA2, NBD-HPC fluorescence, 1 h; inhibition, % at 8.33 µM; hit rate 0.51% among 340,000; AID 504462, 2011; in the data active means inhibition above about 40%
Vif inh = HIV Vif self-association inhibitors, primary screen, imaging, HEK293T, single point; HEK293T cells, Vif self-association by quenched fluorescence, 24 h; inhibition, % at 7.49 µM; hit rate 0.35% among 340,000; in the data active means inhibition above about 50%, passing the limit was not always enough; inconclusive means no clear call, values can overlap the other calls; inactive means below about 31%
CaV13 ICDI inh = Disruptors of the CACNA1D IQ motif to Ca2+-dependent inactivation inhibitor domain association, primary screening, Förster resonance energy transfer in intact living …; HEK cells, CFP/YFP FRET ICDI-IQ, plate reader, 10 min; percent FRET-ratio fall versus neutral wells; inhibition, % at 12.3 µM; hit rate 0.098% among 340,000;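 active means mean replicate inhibition of at least 30% and at least 1% of replicates passing that level; inconclusive means only one of the two criteria is met; inactive means neither criterion is met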;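 further: 0% = median of the neutral control wells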
NSD2 HMT inh = NSD2 histone methyltransferase inhibitors, primary screen, biochemical, AlphaScreen, single concentration, set 2. Histone-lysine N-methyltransferase NSD2 (Homo sapiens), O96028. NSD2 peptide methylation, 120 min. inhibition, % at 12.5 µM. hit rate 0.54% among 310,000. AID 743445, 2014; in the data active means inhibition above about 50%
DSG3 Ab inh = inhibitors of pemphigus antibody binding to DSG3, primary screen, biochemical, bead-based, flow cytometry, scFv-GFP | Desmoglein-3 (Homo sapiens), P32926 | DSG3-coupled beads, scFv-anti-DSG3-GFP binding; stronger effect = lower value | binding (percent of control), % at 10 µM | hit rate 0.48% among 310,000 | AID 588358, 2011;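 active means binding more than 3 SD below its plate's average and above zero; inconclusive means below that plate limit but binding exactly zero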
Starred values were filed as active, the others as inactive; ? = inconclusive; · = no result shown.

SMILES	Glyco luc inh	ATG4B inh	Vif inh	CaV13 ICDI inh	NSD2 HMT inh	DSG3 Ab inh
CCC(C)/C=C(C)/C=C/C1=CC2=C(Cl)C(=O)C(C)(OC(C)=O)C(=O)C2=CO1 (configuration not stated)	5	4	4	·	·	100
O=C(O)CCC(=O)NCCC1=c2ccccc2=N/C1=C\c1c(O)n(Cc2ccc(F)cc2)c(=S)[nH]c1=O	2	6	7	-3	3	67*
Cc1cc(C)nc(N2Cc3ccccc3C2=N)n1	37*	5	22	-3	-1	109
CN(C)C(=O)On1c(-c2ccccc2)nc2ccc(Cl)cc21	-3	2	-2	·	1	96
O=C1C(=O)c2cccc3cccc1c23	7	5	7	-2	10	125
CC1=Nc2ccccc2/C1=C/c1c(O)[nH]c(=O)[nH]c1=O	1	3	?	-6	7	93
COC1CCCCC1NCCc1ccccc1 (configuration not stated)	0	0	-8	-6	0	127
O=C1NC(=O)N(Cc2ccccc2)C(=O)/C1=C\C=C\c1ccco1	?	8	39	-4	42	100
CCOP(=O)(OCC)C(NC(=O)c1cccc([N+](=O)[O-])c1)C(Cl)(Cl)Cl (configuration not stated)	-2	-7	23	-2	0	83*
CN1CCN(c2ccc(S(C)(=O)=O)cc2[N+](=O)[O-])CC1	0	3	-7	-2	0	85
C=CCn1c(O)c(C(C)=Nc2ccc(NC(C)=O)cc2)c(=O)[nH]c1=O	4	1	-3	-7	1	110
C[n+]1c2ccccc2nc2ccc(NCCO)cc21	4	9	?	-5	101*	161
COc1ccc(CC2C(=O)N(c3ccccc3)C(=O)N(c3ccccc3)C2=O)c(OC)c1	4	-3	5	-4	-2	97
OCCNc1c2c(nc3ccccc13)CCCC2	-1	6	4	0	0	91
COc1cc(C2c3cc4c(cc3CC3COC(=O)C32)OCO4)cc(OC)c1OC (configuration not stated)	14	-13	87*	·	·	106
CC(O)C1C=CC=CC(=O)OC2CC3OC4C5OC5(C)C(O)CC4(COC(=O)C(O)C(C)CCO1)C2(C)C31CO1 (configuration not stated)	-18	1	3	-10	-2	74*
COc1ccc(/C=N\N=C(N)N)cc1	1	-10	-1	-7	0	103
S=P(NC1CCCCC1)(N1CC1)N1CC1	-3	0	-10	-21	0	103
C=C1C(=O)O[C@@H]2C[C@@H](C)[C@@H]3C4OC4C(=O)[C@@]3(C)[C@@H](O)[C@H]12 (some centres not stated)	-11	3	41*	-6	·	101
Cc1ccc(N2C(=O)NC(=O)/C(=C\C=C\c3ccco3)C2=O)cc1C	47*	8	5	-5	65*	95
Cc1ccccc1-n1c(CNc2ccccc2)nc2ccccc2c1=O	-1	3	-3	-19	2	104
Cc1cc(C=C2C(=O)N(C)C(=O)N(C)C2=O)c(C)n1-c1ccccc1	0	-1	-5	-5	0	107
O=c1[nH]c(O)c(/C=C2/C=CC(c3cc(Cl)ccc3Cl)=N2)c(=O)[nH]1	49*	5	-3	8	9	94
O=Cc1cn(Cc2c(F)cccc2Cl)nc1-c1ccccc1	-2	23	-6	-5	-4	108
CN1C(=O)/C(=C/C=C/c2ccco2)C(=O)NC1=S	0	17	?	-5	·	19*
SMILES	Glyco luc inh	ATG4B inh	Vif inh	CaV13 ICDI inh	NSD2 HMT inh	DSG3 Ab inh
c1ccc2c(c1)Sc1ccccc1N2CC1CN2CCC1CC2 (configuration not stated)	-1	0	53*	-6	·	104
CN(C)S(=O)(=O)c1cc(NC(=O)COC(=O)Cc2ccccc2)ccc1Cl	2	-16	10	-21	2	88*
CCN1C(=O)NC(=O)/C(=C\c2cn(CC(=O)N3CCCCC3C)c3ccccc23)C1=O (configuration not stated)	10	7	-1	·	3	111
Cc1ccc(N2Cc3ccccc3C2=N)cc1[N+](=O)[O-]	1	-11	0	-4	-4	100
CCn1c(=O)cc(OCC(=O)N2CCN(Cc3ccc4c(c3)OCO4)CC2)c2ccccc21	5	-13	67*	-5	0	100
CN(C)c1ccc(/C=C/C=C2/C(=O)NC(=O)N(c3ccccc3)C2=O)cc1	1	0	25	-6	6	97
O=C1NC(=O)N(c2ccccc2)C(=O)/C1=C/C=C/c1ccco1	29*	-5	21	-4	·	89
Cc1ccc2c(C)c3ccc4ccccc4c3c[n+]2c1	37*	0	-18	-14	11	90
COc1ccc(OC)c(N2C(=O)/C(=C/c3ccco3)C(=O)NC2=S)c1	·	87*	·	·	·	·
CN(C)S(=O)(=O)c1cc(NC(=O)C[N+]23CCN(CC2)CC3)ccc1Cl	5	-1	0	-3	3	103
CN1CCCC2c3ccccc3CCC21 (configuration not stated)	0	·	0	-14	0	118
CN1C(=O)C(=Cc2sc(=O)n(-c3ccccc3)c2N(C)C)C(=O)N(C)C1=O	29*	3	11	-2	6	118
COCOC1CCC2C3CCC4=CC(=O)CCC4=C3C=CC12C (configuration not stated)	-1	-1	2	-3	5	91
O=C1NC(=O)C(=Cc2ccc(-c3ccc(Cl)cc3)o2)C(=O)N1	4	4	-2	·	·	72*
CN1CCN(c2ccc([N+](=O)[O-])c3no[n+]([O-])c23)CC1	-19	12	-1	-7	97*	119
O=Cc1cn(Cc2cccc(F)c2)c2ccccc12	-15	0	0	-5	1	·
O=C(N/N=C/c1c(O)n(Cc2ccc(F)cc2)c(=O)[nH]c1=O)c1ccccc1	-1	-4	8	-5	-1	103
CC12CC[C@H]3[C@@H](CCC4(O)C[C@H](O)CCC34/C=N/NC(=O)c3ccccc3[N+](=O)[O-])C1(O)CCC2C1=CC(=O)OC1 (some centres not stated)	30*	-3	7	-8	-4	99
O=C1NC(=O)N(Cc2ccco2)C(=O)/C1=C/C=C/c1ccco1	36*	8	8	-5	·	102
